# Laboratory results reported in paper PMC7862700, “An all-to-all approach to the identification of sequence-specific readers for epigenetic DNA modifications on cytosine”.
# Experiments:
# Assay in all cases: DAPPL (digital affinity profiling via proximity ligation, sequencing); 10 mM Tris-HCl pH 7.5, 50 mM NaCl, 1 mM DTT, 4% glycerol, room temperature, 30 min; GST-TFs on glutathione beads, 16-mer random dsDNA library, 0.1% formaldehyde crosslink after washing; high values mean tight binding
# [1] = target: T1, FEV (Homo sapiens, UniProt Q99581 1-238); conditions: protein: recombinant; tags: N-terminal GST; dsDNA, one strand shown
# T1 sequence: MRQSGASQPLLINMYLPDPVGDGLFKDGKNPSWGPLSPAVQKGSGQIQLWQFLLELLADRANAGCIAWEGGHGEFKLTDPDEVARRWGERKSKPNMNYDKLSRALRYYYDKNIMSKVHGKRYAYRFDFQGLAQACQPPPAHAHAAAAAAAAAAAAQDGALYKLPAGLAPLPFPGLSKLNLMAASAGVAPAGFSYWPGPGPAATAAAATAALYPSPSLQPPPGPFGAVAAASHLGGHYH
# In short: (§1)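 Human transcription factors fused to GST were expressed in yeast, captured on glutathione beads, given DNA barcodes and pooled with a GST-only negative control. Pools were incubated with 200 nmole of a 16-mer random double-stranded DNA library in Tris/NaCl/DTT/glycerol buffer at room temperature for 30 min. They were then washed, crosslinked with 0.1% formaldehyde, proximity-ligated (BsaI/T4 ligase, 1 h, 37 °C), PCR-amplified and sequenced on an Illumina NextSeq500. Binding signal is each 6-mer's read frequency for a factor divided by its frequency for the GST control.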
# [2] = target: ETV5 (Homo sapiens, UniProt P41161 1-510); conditions: protein: recombinant; tags: N-terminal GST; dsDNA, one strand shown
# In short: as §1
# [3] = target: HSF1 (Homo sapiens, UniProt Q00613 1-529); conditions: protein: recombinant; tags: N-terminal GST; chain copies: 3; dsDNA, one strand shown
# In short: as §1
# [4] = target: T2, SPIC (Homo sapiens, UniProt Q8N5J4 1-248); conditions: protein: recombinant; tags: N-terminal GST; dsDNA, one strand shown
# T2 sequence: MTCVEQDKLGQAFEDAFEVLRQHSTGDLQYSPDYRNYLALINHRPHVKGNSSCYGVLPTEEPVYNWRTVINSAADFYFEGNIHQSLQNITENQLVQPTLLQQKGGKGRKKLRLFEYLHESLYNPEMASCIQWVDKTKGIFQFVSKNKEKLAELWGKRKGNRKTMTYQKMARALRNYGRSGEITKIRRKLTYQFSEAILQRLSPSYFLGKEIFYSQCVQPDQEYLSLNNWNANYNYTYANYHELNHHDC
# In short: as §1
# [5] = target: ELF4 (Homo sapiens, UniProt Q99607 1-663); conditions: protein: recombinant; tags: N-terminal GST; dsDNA, one strand shown
# In short: as §1
# [6] = target: T3, ELK4 (Homo sapiens, UniProt P28324-2 1-405); conditions: protein: recombinant; tags: N-terminal GST; dsDNA, one strand shown
# T3 sequence: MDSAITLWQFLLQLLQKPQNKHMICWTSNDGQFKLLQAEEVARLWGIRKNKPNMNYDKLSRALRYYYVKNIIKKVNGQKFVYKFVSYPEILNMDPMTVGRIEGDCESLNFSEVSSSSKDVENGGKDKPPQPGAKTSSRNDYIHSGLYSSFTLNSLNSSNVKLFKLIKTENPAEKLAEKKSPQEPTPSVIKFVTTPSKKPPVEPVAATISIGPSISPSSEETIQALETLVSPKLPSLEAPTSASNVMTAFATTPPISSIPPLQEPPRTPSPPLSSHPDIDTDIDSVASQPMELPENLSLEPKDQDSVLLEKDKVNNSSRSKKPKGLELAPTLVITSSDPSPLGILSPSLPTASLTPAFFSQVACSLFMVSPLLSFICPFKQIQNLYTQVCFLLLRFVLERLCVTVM
# In short: as §1
# [7] = target: T4, ETV2 (Homo sapiens, UniProt O00321 1-342); conditions: protein: recombinant; tags: N-terminal GST; dsDNA, one strand shown
# T4 sequence: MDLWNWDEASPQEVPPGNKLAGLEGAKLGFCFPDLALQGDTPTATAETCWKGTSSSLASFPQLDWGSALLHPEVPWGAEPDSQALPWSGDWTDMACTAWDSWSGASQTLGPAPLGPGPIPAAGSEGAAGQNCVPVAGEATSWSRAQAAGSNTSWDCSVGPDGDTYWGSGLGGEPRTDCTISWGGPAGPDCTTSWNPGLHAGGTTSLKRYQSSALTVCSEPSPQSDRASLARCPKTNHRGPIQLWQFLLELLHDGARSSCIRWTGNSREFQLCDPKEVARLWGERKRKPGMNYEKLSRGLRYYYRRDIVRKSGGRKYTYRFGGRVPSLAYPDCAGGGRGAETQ
# In short: as §1
# [8] = target: T5, ELF3 (Homo sapiens, UniProt P78545 1-371); conditions: protein: recombinant; tags: N-terminal GST; dsDNA, one strand shown
# T5 sequence: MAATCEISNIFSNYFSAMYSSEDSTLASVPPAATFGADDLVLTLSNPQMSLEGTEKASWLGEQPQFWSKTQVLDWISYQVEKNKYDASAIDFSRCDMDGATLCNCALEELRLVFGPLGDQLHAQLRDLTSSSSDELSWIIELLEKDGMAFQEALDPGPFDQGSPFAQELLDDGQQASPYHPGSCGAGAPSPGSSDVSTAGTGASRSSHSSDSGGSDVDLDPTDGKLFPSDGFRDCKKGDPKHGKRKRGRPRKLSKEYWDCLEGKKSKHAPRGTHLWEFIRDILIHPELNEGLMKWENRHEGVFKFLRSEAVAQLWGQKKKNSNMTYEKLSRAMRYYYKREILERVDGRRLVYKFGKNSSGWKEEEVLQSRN
# In short: as §1
# [9] = target: CRX (Homo sapiens, UniProt O43186 1-299); conditions: protein: recombinant; tags: N-terminal GST; dsDNA, one strand shown
# In short: as §1
# [10] = target: ETV1 (Homo sapiens, UniProt P50549 1-477); conditions: protein: recombinant; tags: N-terminal GST; dsDNA, one strand shown
# In short: as §1
# [11] = target: T6, ERF (Homo sapiens, UniProt P50548 1-548); conditions: protein: recombinant; tags: N-terminal GST; dsDNA, one strand shown
# T6 sequence: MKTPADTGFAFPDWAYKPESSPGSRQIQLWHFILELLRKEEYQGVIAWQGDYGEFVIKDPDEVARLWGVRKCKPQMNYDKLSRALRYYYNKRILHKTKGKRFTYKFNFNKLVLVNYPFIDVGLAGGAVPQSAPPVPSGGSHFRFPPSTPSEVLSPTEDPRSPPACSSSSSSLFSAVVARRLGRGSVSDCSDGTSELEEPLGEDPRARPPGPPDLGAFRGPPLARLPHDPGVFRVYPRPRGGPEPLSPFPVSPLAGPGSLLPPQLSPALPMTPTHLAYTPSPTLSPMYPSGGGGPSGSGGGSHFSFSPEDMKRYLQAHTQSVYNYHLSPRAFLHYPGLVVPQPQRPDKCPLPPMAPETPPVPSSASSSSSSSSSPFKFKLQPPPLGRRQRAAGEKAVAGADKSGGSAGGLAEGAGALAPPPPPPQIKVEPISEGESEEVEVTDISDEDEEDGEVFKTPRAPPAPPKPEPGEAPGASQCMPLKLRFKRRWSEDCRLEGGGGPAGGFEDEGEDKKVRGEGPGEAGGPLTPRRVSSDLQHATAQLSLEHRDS
# In short: as §1
# [12] = target: T7, ETV3L (Homo sapiens, UniProt Q6ZN32 1-361); conditions: protein: recombinant; tags: N-terminal GST; dsDNA, one strand shown
# T7 sequence: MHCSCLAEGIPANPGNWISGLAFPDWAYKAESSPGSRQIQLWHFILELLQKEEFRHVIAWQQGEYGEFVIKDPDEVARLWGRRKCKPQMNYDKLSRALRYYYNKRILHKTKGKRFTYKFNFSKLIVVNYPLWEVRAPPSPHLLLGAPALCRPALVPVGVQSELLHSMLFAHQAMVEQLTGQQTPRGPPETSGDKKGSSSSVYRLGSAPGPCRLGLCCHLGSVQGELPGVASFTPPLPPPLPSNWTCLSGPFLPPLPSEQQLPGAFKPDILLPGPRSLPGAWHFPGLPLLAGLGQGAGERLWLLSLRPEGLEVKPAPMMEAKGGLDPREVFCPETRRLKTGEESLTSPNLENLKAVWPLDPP
# In short: as §1
# [13] = target: T8, ETS2 (Homo sapiens, UniProt P15036 1-469); conditions: protein: recombinant; tags: N-terminal GST; dsDNA, one strand shown
# T8 sequence: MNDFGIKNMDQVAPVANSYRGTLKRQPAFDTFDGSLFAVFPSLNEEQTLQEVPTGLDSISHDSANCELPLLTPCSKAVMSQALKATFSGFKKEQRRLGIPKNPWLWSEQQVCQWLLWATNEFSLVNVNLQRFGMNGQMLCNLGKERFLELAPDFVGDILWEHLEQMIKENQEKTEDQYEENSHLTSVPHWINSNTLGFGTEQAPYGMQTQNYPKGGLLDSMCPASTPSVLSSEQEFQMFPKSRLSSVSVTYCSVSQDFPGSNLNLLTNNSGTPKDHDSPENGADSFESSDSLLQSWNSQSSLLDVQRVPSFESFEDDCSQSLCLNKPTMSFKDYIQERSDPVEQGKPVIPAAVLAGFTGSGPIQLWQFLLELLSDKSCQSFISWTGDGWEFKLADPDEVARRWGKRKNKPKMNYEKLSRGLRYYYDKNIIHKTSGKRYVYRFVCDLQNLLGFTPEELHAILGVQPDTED
# In short: as §1
# [14] = target: T9, SPDEF (Homo sapiens, UniProt O95238 1-335); conditions: protein: recombinant; tags: N-terminal GST; dsDNA, one strand shown
# T9 sequence: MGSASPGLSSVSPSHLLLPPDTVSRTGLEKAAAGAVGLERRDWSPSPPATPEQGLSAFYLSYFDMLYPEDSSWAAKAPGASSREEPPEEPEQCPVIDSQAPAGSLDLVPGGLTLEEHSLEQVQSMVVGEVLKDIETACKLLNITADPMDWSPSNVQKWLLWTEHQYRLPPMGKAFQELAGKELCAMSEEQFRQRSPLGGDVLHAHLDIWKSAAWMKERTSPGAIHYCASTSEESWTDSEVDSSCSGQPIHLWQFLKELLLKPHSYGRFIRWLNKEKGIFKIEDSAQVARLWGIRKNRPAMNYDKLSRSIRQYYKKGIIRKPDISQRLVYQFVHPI
# In short: as §1
# [15] = target: T10, ETV7 (Homo sapiens, UniProt Q9Y603 1-341); conditions: protein: recombinant; tags: N-terminal GST; dsDNA, one strand shown
# T10 sequence: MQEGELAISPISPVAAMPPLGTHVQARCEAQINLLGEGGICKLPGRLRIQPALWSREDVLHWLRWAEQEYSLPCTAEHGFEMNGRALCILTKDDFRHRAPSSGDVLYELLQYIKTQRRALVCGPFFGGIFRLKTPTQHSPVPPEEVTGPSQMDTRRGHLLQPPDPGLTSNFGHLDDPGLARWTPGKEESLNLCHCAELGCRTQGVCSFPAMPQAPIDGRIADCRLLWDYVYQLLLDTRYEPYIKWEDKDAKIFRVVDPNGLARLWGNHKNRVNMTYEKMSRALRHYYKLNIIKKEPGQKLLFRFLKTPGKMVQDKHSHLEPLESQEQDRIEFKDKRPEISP
# In short: as §1
# [16] = target: T11, ELF5 (Homo sapiens, UniProt Q9UKW6-2 1-255); conditions: protein: recombinant; tags: N-terminal GST; dsDNA, one strand shown
# T11 sequence: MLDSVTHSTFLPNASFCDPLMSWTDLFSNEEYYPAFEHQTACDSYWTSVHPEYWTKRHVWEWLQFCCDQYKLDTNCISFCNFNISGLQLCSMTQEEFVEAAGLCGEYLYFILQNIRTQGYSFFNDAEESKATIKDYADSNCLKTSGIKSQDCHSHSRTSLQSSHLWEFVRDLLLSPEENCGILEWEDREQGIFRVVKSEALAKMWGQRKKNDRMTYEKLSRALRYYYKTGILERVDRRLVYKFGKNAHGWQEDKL
# In short: as §1
# [17] = target: T12, ETV3 (Homo sapiens, UniProt P41162-2 1-143); conditions: protein: recombinant; tags: N-terminal GST; dsDNA, one strand shown
# T12 sequence: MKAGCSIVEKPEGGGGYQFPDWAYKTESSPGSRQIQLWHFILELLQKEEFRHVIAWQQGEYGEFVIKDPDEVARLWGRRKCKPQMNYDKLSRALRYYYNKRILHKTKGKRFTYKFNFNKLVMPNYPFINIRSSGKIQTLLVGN
# In short: as §1
# [18] = target: ETV6 (Homo sapiens, UniProt P41212 1-452); conditions: protein: recombinant; tags: N-terminal GST; dsDNA, one strand shown
# In short: as §1
# Chain of ETV1 (P50549 whole entry): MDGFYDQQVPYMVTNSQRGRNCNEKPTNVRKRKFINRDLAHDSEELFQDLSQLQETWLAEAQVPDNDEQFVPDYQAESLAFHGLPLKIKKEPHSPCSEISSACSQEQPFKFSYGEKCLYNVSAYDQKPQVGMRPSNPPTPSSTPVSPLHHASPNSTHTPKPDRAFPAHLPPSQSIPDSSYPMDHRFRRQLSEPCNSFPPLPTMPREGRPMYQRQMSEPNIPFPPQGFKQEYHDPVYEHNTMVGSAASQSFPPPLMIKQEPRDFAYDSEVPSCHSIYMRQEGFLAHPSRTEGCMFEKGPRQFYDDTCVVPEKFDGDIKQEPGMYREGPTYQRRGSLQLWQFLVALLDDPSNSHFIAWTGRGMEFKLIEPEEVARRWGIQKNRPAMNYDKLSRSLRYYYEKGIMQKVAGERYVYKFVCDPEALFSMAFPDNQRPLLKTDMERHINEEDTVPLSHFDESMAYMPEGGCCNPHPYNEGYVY
# Chain of HSF1 (Q00613 whole entry): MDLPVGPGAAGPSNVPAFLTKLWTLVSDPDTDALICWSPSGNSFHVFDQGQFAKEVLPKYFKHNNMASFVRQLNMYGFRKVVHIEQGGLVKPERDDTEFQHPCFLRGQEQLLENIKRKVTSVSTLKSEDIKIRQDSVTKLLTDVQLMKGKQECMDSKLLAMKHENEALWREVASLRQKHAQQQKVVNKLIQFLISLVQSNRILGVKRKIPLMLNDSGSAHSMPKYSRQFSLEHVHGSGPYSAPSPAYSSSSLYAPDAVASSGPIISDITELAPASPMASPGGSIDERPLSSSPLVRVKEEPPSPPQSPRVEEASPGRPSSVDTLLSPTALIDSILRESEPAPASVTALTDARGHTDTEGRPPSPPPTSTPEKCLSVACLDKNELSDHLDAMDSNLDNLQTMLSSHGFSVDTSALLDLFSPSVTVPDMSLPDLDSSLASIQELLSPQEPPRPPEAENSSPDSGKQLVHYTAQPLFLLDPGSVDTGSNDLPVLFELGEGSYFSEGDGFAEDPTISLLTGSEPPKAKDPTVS
# Chain of CRX (O43186 whole entry): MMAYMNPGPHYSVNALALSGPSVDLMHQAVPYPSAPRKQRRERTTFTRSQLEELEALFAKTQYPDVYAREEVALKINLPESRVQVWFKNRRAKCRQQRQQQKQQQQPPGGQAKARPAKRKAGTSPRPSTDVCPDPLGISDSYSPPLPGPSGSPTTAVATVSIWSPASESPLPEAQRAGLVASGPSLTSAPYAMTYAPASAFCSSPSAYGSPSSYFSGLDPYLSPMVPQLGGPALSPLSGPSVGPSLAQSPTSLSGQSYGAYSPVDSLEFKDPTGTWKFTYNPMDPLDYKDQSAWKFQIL
# Chain of ETV6 (P41212 whole entry): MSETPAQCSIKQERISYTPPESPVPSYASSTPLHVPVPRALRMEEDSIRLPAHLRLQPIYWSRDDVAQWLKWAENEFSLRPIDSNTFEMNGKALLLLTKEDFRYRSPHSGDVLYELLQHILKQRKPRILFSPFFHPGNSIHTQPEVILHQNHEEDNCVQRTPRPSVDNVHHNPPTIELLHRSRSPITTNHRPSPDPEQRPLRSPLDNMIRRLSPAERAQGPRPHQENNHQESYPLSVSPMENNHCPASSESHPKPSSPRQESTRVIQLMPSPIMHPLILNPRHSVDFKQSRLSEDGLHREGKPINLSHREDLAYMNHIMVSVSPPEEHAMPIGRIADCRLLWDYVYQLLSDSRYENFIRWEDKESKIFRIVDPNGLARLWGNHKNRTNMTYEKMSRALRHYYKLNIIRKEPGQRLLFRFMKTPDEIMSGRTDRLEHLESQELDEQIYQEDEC
# Chain of ETV5 (P41161 whole entry): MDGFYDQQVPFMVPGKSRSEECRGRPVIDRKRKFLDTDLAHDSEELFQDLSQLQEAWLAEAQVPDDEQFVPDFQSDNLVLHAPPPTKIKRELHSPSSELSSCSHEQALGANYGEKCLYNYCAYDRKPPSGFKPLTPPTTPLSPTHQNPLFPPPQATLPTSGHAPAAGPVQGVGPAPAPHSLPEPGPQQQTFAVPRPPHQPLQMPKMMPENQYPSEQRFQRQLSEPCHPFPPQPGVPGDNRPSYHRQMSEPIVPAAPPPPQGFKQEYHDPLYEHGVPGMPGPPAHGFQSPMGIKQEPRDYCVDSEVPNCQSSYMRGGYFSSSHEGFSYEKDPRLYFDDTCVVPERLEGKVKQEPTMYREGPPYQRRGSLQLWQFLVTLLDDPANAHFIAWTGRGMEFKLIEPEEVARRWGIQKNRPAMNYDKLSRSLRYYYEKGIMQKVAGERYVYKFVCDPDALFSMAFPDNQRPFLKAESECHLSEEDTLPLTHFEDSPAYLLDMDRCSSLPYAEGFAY
# Chain of ELF4 (Q99607 whole entry): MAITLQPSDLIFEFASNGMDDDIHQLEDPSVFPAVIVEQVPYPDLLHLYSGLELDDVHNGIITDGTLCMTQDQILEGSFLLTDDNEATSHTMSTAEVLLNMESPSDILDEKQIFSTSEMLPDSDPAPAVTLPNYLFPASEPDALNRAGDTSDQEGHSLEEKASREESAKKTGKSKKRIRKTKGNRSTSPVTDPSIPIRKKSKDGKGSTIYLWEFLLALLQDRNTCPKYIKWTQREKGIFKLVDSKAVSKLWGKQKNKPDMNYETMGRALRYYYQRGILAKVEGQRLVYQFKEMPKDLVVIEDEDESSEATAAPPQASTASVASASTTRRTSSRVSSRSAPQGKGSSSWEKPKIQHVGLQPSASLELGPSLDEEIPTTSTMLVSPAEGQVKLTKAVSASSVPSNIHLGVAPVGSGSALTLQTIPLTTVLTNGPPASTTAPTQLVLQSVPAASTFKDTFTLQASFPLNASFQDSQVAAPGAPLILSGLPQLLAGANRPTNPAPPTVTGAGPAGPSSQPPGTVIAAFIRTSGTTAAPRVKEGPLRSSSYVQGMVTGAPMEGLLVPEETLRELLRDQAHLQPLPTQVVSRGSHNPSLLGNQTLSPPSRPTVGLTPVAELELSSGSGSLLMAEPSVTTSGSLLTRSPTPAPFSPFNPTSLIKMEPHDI
sequence,measurement,setting,value
GCTTAC,binding signal,[1],"1.15 fold enrichment (6-mer frequency, TF over GST control)"
same,binding signal,[2],"1.12 fold enrichment (6-mer frequency, TF over GST control)"
same,binding signal,[3],"1.44 fold enrichment (6-mer frequency, TF over GST control)"
same,binding signal,[4],"1.21 fold enrichment (6-mer frequency, TF over GST control)"
same,binding signal,[5],"1.1 fold enrichment (6-mer frequency, TF over GST control)"
same,binding signal,[6],"1.1 fold enrichment (6-mer frequency, TF over GST control)"
same,binding signal,[7],"1.22 fold enrichment (6-mer frequency, TF over GST control)"
same,binding signal,[8],"1.4 fold enrichment (6-mer frequency, TF over GST control)"
same,binding signal,[9],"2.01 fold enrichment (6-mer frequency, TF over GST control)"
same,binding signal,[10],"1.22 fold enrichment (6-mer frequency, TF over GST control)"
same,binding signal,[11],"1.13 fold enrichment (6-mer frequency, TF over GST control)"
same,binding signal,[12],"1.09 fold enrichment (6-mer frequency, TF over GST control)"
same,binding signal,[13],"1.09 fold enrichment (6-mer frequency, TF over GST control)"
same,binding signal,[14],"1.23 fold enrichment (6-mer frequency, TF over GST control)"
same,binding signal,[15],"1.03 fold enrichment (6-mer frequency, TF over GST control)"
same,binding signal,[16],"1.14 fold enrichment (6-mer frequency, TF over GST control)"
same,binding signal,[17],"1.23 fold enrichment (6-mer frequency, TF over GST control)"
same,binding signal,[18],"1.03 fold enrichment (6-mer frequency, TF over GST control)"
